Screening results (PubChem)
Sampled rows, rich in hits. Any-hit rate of the full collection: about 1.3%.
pAkt inh: HTS Assay for Inhibitors of Akt Phophorylation: Primary Screen | Neuro2A IGF-stimulated pAkt S473 HTRF, 20 min; hits give low values | activity change, % for hits at 50 µM | hit rate 0.32% among 360,000 | AID 651550, 2012; in the data active means activity change below about -80%; inconclusive means mostly about -51% to -80%
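Neuro2A cells in DMEM with 0.5% FBS, overnight at 37 deg C, given compound at single 50 µM final, then IGF (6 nM final) for 20 min at 37 deg C. Lysed; phospho-Akt Ser473 by HTRF after 24 h, 665/615 ratio.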
Six1-Eya2 inh: qHTS Assay for Inhibitors of the Six1/Eya2 Interaction | Homeobox protein SIX1 (Homo sapiens) + Protein phosphatase EYA2 (Homo sapiens), … | AlphaScreen GST-Six1/His-Eya2 binding, biochemical; hits give low values | activity change, % (concentration not given with the values) | hit rate 0.56% among 360,000 | AID 651725, 2012
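Homogeneous AlphaScreen proximity assay pairing GST-Six1 with His-tagged Eya2 (added as 5X mix: 250 nM and 500 nM) in 50 mM Tris pH 8.0, 300 mM NaCl, 1 mM TCEP. Glutathione donor and nickel acceptor beads; 1 h, 37 °C, dark.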
CtBP-E1A inh: qHTS Assay for Inhibitors of the CtBP/E1A Interaction; AID 651724, 2012; hit rate 0.49% among 340,000; activity change, % (test concentration not listed); AlphaScreen GST-E1A/His-CtBP binding, 1536-well; hits give low values; CtBP / adenovirus E1A interaction (AlphaScreen)
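In 5 uL wells, 23 nL compound meets equimolar GST-E1A and His-CtBP (5X stock 125 nM each) for 2 h, 37 °C. Beads (5X, 50 ug/mL) then 1 h, 37 °C, dark.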
CCT chaperon mod: High-Throughput Screening for Modulators of Cytosolic Chaperonin Activity | activity change, % (no concentration beside the values), hits read low | purified chaperonin ATPase assay, HTRF ADP detection, 30 min | hit rate 0.3% among 360,000; in the data active means activity change below about -30%
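Enzyme 40 or 20 nM (batch-dependent) in Tris pH 7.4/KCl/MgCl2/DTT; cpd 76 uM single point; ATP 10 uM; 30 min 37 °C; Transcreener ADP HTRF detection, 30 min RT; ratio 665/615.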
* marks the source's active call; other numbers are inactive results; i = inactive; ? = inconclusive; . = no result given. Unless noted, no stated cut-off is given here; in the data, active means activity change below about -65%; inconclusive means mostly about -30% to -63%; inactive means weaker than that. On the % scale 0 is the no-effect control and ±100 the full control effect.

SMILES | pAkt inh | Six1-Eya2 inh | CtBP-E1A inh | CCT chaperon mod
O=C(NCc1ccccn1)c1ccc(=O)oc1 | i | -87.4* | -79.3* | -1.9
Cc1cc(C)cc(-c2nnc(SCC(=O)Nc3cc(C)on3)o2)c1 | i | ? | -65.4* | -0.9
COc1ccc(Br)cc1C(=O)NC(=S)Nc1c(C)n(C)n(-c2ccccc2)c1=O | i | -8.2 | -0.4 | -2.4
COc1ccc(Nc2nnc(-c3ccc(C(N)=O)cc3)c3ccccc23)cc1 | i | -82.8* | 5.3 | -0.2
O=C(CNC(=O)c1ccccc1Br)N/N=C/c1cc(Br)ccc1O | i | ? | -72.9* | -1.6
O=C(CN1C(=O)CNC1=O)Nc1cccc(C(F)(F)F)c1 | -100.6%* | 1.0 | 1.5 | 1.1
COc1ccccc1C(CCNCc1ccc(N(C)C)cc1)c1ccc(OC(C)C)cc1 (stereo not given) | i | -84.1* | . | -0.2
O=C(CCCCCn1c(=S)[nH]c2ccc(N3CCOCC3)cc2c1=O)NCc1cccc(Cl)c1 | i | -1.2 | -2.5 | -50.4*
Cc1cc(NC(=O)CSc2nnc(CNC(=O)c3c(F)cccc3F)o2)no1 | i | ? | -80.1* | -0.8
O=C(Cn1cnc([N+](=O)[O-])n1)N/N=C/c1ccccc1O | i | -92.4* | -94.7* | 2.5
CC(=O)N1CCN(C(=O)C(Cc2c[nH]c3ccccc23)NC(=O)c2ccccc2Cl)CC1 (stereo not given) | i | -6.3 | 0.0 | 0.2
Cc1ccc(-c2noc(C3CCCN(C(=O)c4ccccc4Br)C3)n2)o1 (stereo not given) | i | 0.1 | -0.9 | 0.1
COc1cc2[nH]cc(C(=O)NCc3cccs3)c(=O)c2cc1OC | i | ? | -72.6* | 1.0
Cc1cc2nc(-c3ccc(SCC(=O)N4CCOCC4)nc3)[nH]c2cc1C | i | -16.1 | 0.2 | -0.2
Cc1oc2c(c(C)cc3oc(=O)c(CC(=O)N[C@@H](C)C(=O)O)c(C)c32)c1C | i | -5.5 | -16.9 | -32.7*
O=C(CCCN1C(=O)C(c2ccccc2)Oc2cccnc21)NCCc1ccc(Cl)cc1 (stereo not given) | i | 7.5 | 0.7 | -125.1*
COc1ccccc1-c1c(C)[nH]n2c(=O)c(Cc3ccccc3)c(C)nc12 | i | -15.9 | -3.8 | 0.6
Cc1[nH]n(-c2ccccc2)c(=O)c1/C=N\NC(=O)C1COc2ccccc2O1 (stereo not given) | i | -88.7* | -80.6* | 1.6
O=C(CN1C(=O)C2CCCCC2C1=O)Nc1cccc(C(F)(F)F)c1 (stereo not given) | i | 0.6 | 1.0 | 1.3
CCn1c(C(C)NC(=O)c2cccs2)nc2ccccc21 (stereo not given) | i | 0.9 | 1.8 | -1.1
COc1ccc(-c2c(C)[nH]n3c(=O)c(Cc4ccccc4)c(C)nc23)cc1 | i | -67.1* | -70.9* | -1.6
CCOc1ccc(C(=O)COC(=O)c2cccc(-n3cnnn3)c2)cc1 | i | 14.9 | -17.0 | 0.8
CC(O)(c1cccnc1)c1nc(-c2cccc(C#N)c2)cs1 (stereo not given) | i | -1.0 | 0.2 | -1.6
Cc1ccc(-c2csc3nc(SCC(=O)Nc4ccc(Cl)c(C(=O)O)c4)[nH]c(=O)c23)cc1 | i | -70.5* | . | 1.3
CN1CCN(C2CN(Cc3cn(Cc4ccc(C(F)(F)F)cc4)nn3)S(=O)(=O)C2)CC1 (stereo not given) | i | 14.1 | -21.8 | 0.8
SMILES | pAkt inh | Six1-Eya2 inh | CtBP-E1A inh | CCT chaperon mod
COc1ccc(OCC(O)Cn2c(=N)n(CCN3CCCCC3)c3ccccc32)cc1 (stereo not given) | i | -3.3 | -1.2 | -0.6
O=C(Cc1ccc(NS(=O)(=O)c2cccc(C(F)(F)F)c2)cc1)NCCN1CCOCC1 | i | -1.9 | 1.4 | -0.6
CCOc1ccc(/C=C(\C#N)C(=O)NCC2CCCO2)cc1OCC (stereo not given) | i | -5.0 | -65.6* | -1.4
Nc1nc(-c2ccc(Cl)cc2)c(N=Nc2ccc(S(=O)(=O)N3CCOCC3)cc2)s1 | i | -13.0 | -7.9 | -1.9
CCc1ccc2nc(N3CCN(C)CC3)c(C#N)cc2c1 | i | 3.8 | 0.9 | -49.4*
Cc1cc2c(cc1C)-n1nnnc1C(N(C)CCc1ccccc1)C(=O)N2 (stereo not given) | i | -8.2 | 1.6 | .
COc1ccc(C(C(=O)NC2CCCC2)N(C(=O)c2ccco2)c2ccc3c(c2)OCO3)cc1OC (stereo not given) | -108.6%* | 2.9 | 3.3 | -1.5
O=C(CSc1ccc(-c2ccccn2)nn1)NCc1ccc(F)cc1 | i | -81.0* | -65.8* | 0.9
